Reference: PubChem BioAssay (NCATS)
Several values for one entry are separate records, joined by “and”; a condition that tells them apart may be missing. Identical values can stand only once. Results filed as inconclusive are left out. Entries that show only a call come without a potency. Activity calls are given as the source filed them. Unless noted, the call rests on the fitted dose curve.

Key:
[1] = Primary qHTS for inhibitors of SARS-S pseudo-typed particle cell entry (AID 1479145); details: outcome: dose series up to 57.1 µM unless noted; further: nearly all actives have a fitted effect of over 45% in size; further: potency means the concentration at half of the fitted maximal effect
[2] = Primary qHTS for Huh7 cytotoxicity: counterscreen for inhibitors of MERS-S pseudotyped particle cell entry (AID 1479147); details: outcome: dose series up to 57.1 µM unless noted; further: potency means the concentration at half of the fitted maximal effect
[3] = Primary qHTS for inhibitors of MERS-S pseudo-typed particle cell entry (AID 1479149); details: outcome: dose series up to 57.1 µM unless noted; further: nearly all actives have a fitted effect of over 60% in size; further: potency means the concentration at half of the fitted maximal effect
[4] = Primary qHTS for Vero E6 cytotoxicity: counterscreen for inhibitors of SARS-S pseudo-typed particle cell entry (AID 1479150); details: outcome: dose series up to 57.1 µM unless noted
[5] = Primary qHTS to identify inhibitors of SARS-CoV-2 cell entry (AID 1645846); details: SARS-CoV-2 pseudovirus cell entry assay, luminescence; activity change, negative = inhibition: at 57.1 µM (top of the series) unless noted; further: nearly all actives have a fitted effect of over 45% in size; further: potency means the concentration at half of the fitted maximal effect
Procedure, shortened: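 Data are normalized to wells receiving SARS-CoV-2-S pseudoparticles and those given bald particles. Entry signal was luciferase luminescence in stable hACE2 Expi293F cells, 48 hr post-infection, after 1 hr compound pretreatment.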

[6] = target: Glucocorticoid receptor (Homo sapiens) (UniProt P04150); experiment: qHTS assay for small molecule agonists of glucocorticoid receptor signaling (AID 588532; active means well fitted curve in the direction sought with a large enough effect in the signal ratio, with a control signal flat; the % refers to the signal ratio); details: HeLa MMTV-bla, beta-lactamase ratio, agonist, 18 h; stronger effect = higher value; percent of dexamethasone control, DMSO zero
Glucocorticoid receptor (Homo sapiens), sequence (P04150 whole entry, looked up): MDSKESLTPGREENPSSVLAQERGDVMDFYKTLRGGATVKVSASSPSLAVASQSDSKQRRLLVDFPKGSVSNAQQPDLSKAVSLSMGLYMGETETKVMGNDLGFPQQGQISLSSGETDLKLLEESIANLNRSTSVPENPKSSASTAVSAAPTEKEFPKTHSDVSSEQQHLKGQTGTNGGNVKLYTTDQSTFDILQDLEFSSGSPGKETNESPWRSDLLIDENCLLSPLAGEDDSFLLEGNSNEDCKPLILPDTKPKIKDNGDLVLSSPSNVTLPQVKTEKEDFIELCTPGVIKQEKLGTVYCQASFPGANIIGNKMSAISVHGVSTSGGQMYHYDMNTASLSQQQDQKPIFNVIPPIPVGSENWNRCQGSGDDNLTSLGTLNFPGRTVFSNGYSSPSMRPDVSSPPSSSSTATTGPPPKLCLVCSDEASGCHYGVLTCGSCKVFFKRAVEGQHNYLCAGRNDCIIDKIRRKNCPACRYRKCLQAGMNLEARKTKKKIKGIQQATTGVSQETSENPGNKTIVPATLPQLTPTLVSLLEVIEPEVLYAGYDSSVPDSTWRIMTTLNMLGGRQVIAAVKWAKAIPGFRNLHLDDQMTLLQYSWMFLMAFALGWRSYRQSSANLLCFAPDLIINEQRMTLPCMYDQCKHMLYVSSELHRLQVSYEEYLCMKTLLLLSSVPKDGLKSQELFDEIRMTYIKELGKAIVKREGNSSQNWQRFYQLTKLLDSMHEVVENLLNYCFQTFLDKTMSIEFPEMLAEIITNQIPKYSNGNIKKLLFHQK
Procedure, shortened: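 MMTV-bla HeLa beta-lactamase reporter cells in 1% charcoal/dextran FBS medium, compounds up to 92 uM for 18 h at 37 C, CCF4 readout; normalized to 0.1 uM dexamethasone (100%), EC50 and efficacy from Hill fits.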

[7] = target: Peroxisome proliferator-activated receptor delta (Homo sapiens) (UniProt Q03181); experiment: qHTS assay for small molecule agonists of peroxisome proliferator-activated receptor delta signaling (AID 588534)
Peroxisome proliferator-activated receptor delta (Homo sapiens), sequence (Q03181 whole entry, looked up): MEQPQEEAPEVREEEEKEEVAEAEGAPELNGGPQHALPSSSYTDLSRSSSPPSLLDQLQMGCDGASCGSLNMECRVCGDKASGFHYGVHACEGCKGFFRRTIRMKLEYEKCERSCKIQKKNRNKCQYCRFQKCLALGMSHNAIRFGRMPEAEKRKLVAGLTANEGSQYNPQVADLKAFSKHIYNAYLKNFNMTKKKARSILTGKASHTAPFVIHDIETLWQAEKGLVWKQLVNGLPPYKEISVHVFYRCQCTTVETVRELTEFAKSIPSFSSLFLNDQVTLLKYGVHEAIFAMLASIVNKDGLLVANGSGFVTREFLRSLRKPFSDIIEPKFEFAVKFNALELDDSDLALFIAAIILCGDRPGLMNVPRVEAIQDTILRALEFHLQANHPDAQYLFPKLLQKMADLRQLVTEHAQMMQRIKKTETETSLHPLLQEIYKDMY
Procedure, shortened: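 EC50 and efficacy values derive from Hill fits of a concentration series in a beta-lactamase reporter cell assay. Exposure is 18 hrs at 37 C, with CCF4 fluorescence as the readout.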

[8] = target: Vitamin D3 receptor (Homo sapiens) (UniProt P11473); experiment: qHTS assay for small molecule agonists of vitamin D receptor signaling (AID 588543)
Vitamin D3 receptor (Homo sapiens), sequence (P11473 whole entry, looked up): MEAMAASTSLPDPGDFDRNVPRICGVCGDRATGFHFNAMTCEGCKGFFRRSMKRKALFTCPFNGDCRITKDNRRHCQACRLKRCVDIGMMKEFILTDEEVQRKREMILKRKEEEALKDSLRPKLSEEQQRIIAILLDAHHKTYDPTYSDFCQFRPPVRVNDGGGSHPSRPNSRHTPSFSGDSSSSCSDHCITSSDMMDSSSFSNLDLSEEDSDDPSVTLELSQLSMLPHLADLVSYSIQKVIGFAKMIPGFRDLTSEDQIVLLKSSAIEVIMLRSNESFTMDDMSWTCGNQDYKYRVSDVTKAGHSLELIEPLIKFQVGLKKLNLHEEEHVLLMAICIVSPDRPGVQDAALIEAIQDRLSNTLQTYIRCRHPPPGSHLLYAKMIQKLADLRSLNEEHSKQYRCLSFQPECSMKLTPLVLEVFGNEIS
Procedure, shortened: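 qHTS in agonist mode: compound titrations stimulate a VDR-driven β-lactamase reporter in HEK293T cells over 16 h at 37 °C. Response normalized to 50 nM 1α,25-dihydroxyvitamin D3 = 100%, DMSO = 0%; Hill fitting gives EC50 and maximal response.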

[9] = qHTS assay for small molecule agonists of retinoid X receptor alpha signaling (AID 588544); details: HEK293T RXRa-UAS-bla, beta-lactamase reporter, 18 h; 530 nm emission
[10] = target: Retinoic acid receptor RXR-alpha (Homo sapiens) (UniProt P19793); experiment: as above
Retinoic acid receptor RXR-alpha (Homo sapiens), sequence (P19793 whole entry, looked up): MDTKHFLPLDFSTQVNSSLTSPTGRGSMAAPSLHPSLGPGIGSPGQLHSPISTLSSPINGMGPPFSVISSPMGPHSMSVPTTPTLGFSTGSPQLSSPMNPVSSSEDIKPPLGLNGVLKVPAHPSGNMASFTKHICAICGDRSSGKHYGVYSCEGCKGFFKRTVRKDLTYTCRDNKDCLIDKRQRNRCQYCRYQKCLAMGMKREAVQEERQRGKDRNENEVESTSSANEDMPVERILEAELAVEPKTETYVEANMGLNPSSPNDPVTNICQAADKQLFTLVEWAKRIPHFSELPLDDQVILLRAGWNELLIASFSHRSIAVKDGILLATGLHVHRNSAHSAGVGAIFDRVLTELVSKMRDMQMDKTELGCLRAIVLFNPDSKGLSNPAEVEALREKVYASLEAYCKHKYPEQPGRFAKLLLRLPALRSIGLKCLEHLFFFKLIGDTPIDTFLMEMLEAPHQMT

[11] = target: Thyroid hormone receptor beta (Homo sapiens) (UniProt P10828); experiment: qHTS assay for small molecule agonists of thyroid hormone receptor beta signaling (AID 588545)
Thyroid hormone receptor beta (Homo sapiens), sequence (P10828 whole entry, looked up): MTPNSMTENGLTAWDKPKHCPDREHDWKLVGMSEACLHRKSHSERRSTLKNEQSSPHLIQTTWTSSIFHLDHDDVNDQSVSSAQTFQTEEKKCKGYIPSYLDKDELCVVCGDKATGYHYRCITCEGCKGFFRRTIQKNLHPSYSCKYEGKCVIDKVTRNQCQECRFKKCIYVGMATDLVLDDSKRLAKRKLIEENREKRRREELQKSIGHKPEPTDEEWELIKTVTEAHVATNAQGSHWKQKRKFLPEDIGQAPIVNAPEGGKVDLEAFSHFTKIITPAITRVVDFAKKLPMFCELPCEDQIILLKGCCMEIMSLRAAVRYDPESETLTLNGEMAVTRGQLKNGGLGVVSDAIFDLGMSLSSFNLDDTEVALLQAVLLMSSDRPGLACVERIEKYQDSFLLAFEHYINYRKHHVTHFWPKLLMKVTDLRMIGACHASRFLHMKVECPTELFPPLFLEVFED
Procedure, shortened: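 Cells (2500/well) were seeded, incubated 4 hrs at 37 C, dosed with a compound series, incubated 18 hrs, loaded with CCF4 dye for 2 hrs at RT, then read for fluorescence. Data were scaled between DMSO (0%) and 10 nM T3 (100%).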

[12] = target: Luciferin 4-monooxygenase (Photinus pyralis) (UniProt P08659); experiment: Biochemical firefly luciferase enzyme assay for NPC (AID 624030; active means well fitted curve in the direction sought with a large enough effect; an effect the other way counts as inactive or inconclusive;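 further: purified P. pyralis luciferase at 10 nM with luciferin and ATP substrate; nearly all actives have a fitted effect of over 70% in size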)
Luciferin 4-monooxygenase (Photinus pyralis), sequence (P08659 whole entry, looked up): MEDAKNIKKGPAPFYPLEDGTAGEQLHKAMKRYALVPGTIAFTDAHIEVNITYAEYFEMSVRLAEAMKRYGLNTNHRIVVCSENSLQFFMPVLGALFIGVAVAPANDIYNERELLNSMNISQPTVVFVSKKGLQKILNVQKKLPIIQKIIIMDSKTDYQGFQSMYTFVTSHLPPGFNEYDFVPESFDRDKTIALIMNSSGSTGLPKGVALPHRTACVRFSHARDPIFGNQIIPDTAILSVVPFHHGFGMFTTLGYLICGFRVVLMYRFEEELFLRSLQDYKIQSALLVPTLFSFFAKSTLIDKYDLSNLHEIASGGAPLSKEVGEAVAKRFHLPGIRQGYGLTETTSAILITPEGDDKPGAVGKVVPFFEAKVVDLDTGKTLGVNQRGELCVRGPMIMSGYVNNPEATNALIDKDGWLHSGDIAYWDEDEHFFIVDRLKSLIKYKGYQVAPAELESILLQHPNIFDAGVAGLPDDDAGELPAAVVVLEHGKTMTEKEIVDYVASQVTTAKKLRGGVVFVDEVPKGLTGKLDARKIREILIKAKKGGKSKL
Procedure, shortened: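 Purified P. pyralis luciferase at 10 nM in 50 mM Tris Acetate (final), luminescence read within 5 minutes of enzyme addition to compounds. Activity normalised to PTC124 versus DMSO; concentration-response curves classed by r2, magnitude and activity.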

[13] = qHTS assay for small molecule agonists of the antioxidant response element (ARE) signaling pathway (AID 651741; active means well fitted activation curve with a large enough effect in the signal ratio; the % refers to the signal ratio)
Procedure, shortened: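 HepG2 ARE-bla reporter cells, 2,000/well; 5 h settle at 37 C/5% CO2; compound pin transfer (23 nL, DMSO); 16 h at 37 C; LiveBLAzer B/G FRET substrate, 2 h RT; fluorescence intensity read.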

[14] = Cytotoxicity counterscreen for inhibitors of SARS-CoV-2 cell entry (AID 1645845); details: outcome: dose series up to 57.1 µM unless noted; further: nearly all actives have a fitted effect of over 50% in size; further: potency means the concentration at half of the fitted maximal effect
Procedure, shortened: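 Counterscreen run in the same HEK293-ACE2 line as the pseudotyped-particle entry assay, without particles. Viability after 48 h at 37 C was read as ATP luminescence, scaled between cell-containing and cell-free wells.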

[15] = target: Bile acid receptor (Homo sapiens) (UniProt Q96RI1); experiment: qHTS assay for small molecule agonists of farnesoid X receptor signaling (AID 588527); details: HEK293T FXR-UAS-bla, beta-lactamase ratio, 16 h; stronger effect = higher value
Bile acid receptor (Homo sapiens), sequence (Q96RI1 whole entry, looked up): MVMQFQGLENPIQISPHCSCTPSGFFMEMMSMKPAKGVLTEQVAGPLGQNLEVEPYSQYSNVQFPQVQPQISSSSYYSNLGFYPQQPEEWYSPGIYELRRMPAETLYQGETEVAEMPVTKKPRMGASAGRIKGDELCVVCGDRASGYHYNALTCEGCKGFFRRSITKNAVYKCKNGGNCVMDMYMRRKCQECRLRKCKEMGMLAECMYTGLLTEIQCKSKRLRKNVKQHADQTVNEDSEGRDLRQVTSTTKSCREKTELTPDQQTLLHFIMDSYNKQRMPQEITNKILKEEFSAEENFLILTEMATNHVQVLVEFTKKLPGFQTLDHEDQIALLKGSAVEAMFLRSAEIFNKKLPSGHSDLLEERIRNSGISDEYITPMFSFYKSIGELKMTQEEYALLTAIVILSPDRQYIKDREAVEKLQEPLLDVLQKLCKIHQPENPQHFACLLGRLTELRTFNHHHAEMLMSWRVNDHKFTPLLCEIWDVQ
Procedure, shortened: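 FXR-UAS-bla HEK293T, 10% dialyzed FBS; cpds up to 92 uM titration, 16 h 37 C; CCF4 dye 2 h RT; fluorescence. Normalized to chenodeoxycholic acid 100 uM (100%) and DMSO (0%); Hill fit gives EC50, efficacy.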

[16] = target: Nuclear receptor subfamily 1 group I member 3 (Homo sapiens) (UniProt Q14994); experiment: Primary qHTS for antagonist of constitutive androstane receptor (CAR) against the NCATS DSHEA and TCM libraries (AID 1794836; active means well fitted curve in the direction sought with a large enough effect; an effect the other way counts as inactive or inconclusive;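 further: HepG2 cells stably expressing hCAR with CYP2B6 luciferase reporter stimulated by CITCO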)
Nuclear receptor subfamily 1 group I member 3 (Homo sapiens), sequence (Q14994 whole entry, looked up): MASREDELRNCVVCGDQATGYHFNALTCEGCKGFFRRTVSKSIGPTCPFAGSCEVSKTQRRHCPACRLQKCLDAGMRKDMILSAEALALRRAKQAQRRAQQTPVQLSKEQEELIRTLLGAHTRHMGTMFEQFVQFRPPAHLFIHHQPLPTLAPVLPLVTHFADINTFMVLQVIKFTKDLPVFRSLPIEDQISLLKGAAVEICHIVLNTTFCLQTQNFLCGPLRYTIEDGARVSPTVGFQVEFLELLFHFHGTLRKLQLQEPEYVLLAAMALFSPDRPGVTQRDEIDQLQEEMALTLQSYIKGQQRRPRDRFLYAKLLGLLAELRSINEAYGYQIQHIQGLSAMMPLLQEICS
Procedure, shortened: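 HepG2-CYP2B6-hCAR cells, attached 5 h, given compounds plus CITCO agonist […], incubated 24 h at 37 C. Luciferase luminescence read, multiplexed with CellTiter-Fluor viability (Ex/Em 405/540 nm).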

[17] = KB-8-5-11 P-gp reporter qHTS against the NCATS DSHEA and TCM libraries (AID 1919977; active means well fitted curve in the direction sought with a large enough effect; an effect the other way counts as inactive or inconclusive)
Procedure, shortened: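 Cells were seeded, allowed ~4 h to attach, dosed by pin tool (substance titrations), incubated ~72 h at 37C, then lysed with CellTiter-Glo for 30 min at room temperature before luminescence reading.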

[18] = target: Cytochrome P450 2D6 (Homo sapiens) (UniProt P10635); experiment: Cytochrome P450 family 2 subfamily D member 6 (CYP2D6) small molecule antagonists: luciferase biochemical (cell-free) qHTS assay (AID 1645840; active means well fitted curve in the direction sought with a large enough effect in the repeat runs; an effect the other way counts as inactive or inconclusive; further: potency means the concentration at half of the fitted maximal effect; nearly all actives have a fitted effect of over 55% in size)
Cytochrome P450 2D6 (Homo sapiens), sequence (P10635 whole entry, looked up): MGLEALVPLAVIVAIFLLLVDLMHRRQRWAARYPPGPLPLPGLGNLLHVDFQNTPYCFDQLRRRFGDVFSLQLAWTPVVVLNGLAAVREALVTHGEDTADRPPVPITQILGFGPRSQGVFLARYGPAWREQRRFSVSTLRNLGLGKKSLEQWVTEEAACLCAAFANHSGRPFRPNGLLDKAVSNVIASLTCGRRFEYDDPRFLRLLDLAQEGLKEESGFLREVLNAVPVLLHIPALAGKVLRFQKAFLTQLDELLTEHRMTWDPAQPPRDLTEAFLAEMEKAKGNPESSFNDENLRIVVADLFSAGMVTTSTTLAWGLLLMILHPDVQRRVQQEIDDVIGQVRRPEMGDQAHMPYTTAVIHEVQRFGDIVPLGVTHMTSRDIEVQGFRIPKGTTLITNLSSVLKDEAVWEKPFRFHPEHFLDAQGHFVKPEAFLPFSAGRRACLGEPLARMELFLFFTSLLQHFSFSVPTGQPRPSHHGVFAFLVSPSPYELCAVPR
Procedure, shortened: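 P450-Glo CYP2D6 system: proluciferin substrate converted by enzyme to luciferin, read by luminescence proportional to activity. Enzyme-substrate mix with compound 10 min at room temperature, then NADPH regeneration 1 h before detection reagent.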

[19] = target: Cytochrome P450 2C9 (Homo sapiens) (UniProt P11712); experiment: Cytochrome P450 family 2 subfamily C member 9 (CYP2C9) small molecule antagonists: luciferase biochemical (cell-free) qHTS assay (AID 1645842; active means well fitted curve in the direction sought with a large enough effect in the repeat runs; an effect the other way counts as inactive or inconclusive; further: potency means the concentration at half of the fitted maximal effect; nearly all actives have a fitted effect of over 55% in size)
Cytochrome P450 2C9 (Homo sapiens), sequence (P11712 whole entry, looked up): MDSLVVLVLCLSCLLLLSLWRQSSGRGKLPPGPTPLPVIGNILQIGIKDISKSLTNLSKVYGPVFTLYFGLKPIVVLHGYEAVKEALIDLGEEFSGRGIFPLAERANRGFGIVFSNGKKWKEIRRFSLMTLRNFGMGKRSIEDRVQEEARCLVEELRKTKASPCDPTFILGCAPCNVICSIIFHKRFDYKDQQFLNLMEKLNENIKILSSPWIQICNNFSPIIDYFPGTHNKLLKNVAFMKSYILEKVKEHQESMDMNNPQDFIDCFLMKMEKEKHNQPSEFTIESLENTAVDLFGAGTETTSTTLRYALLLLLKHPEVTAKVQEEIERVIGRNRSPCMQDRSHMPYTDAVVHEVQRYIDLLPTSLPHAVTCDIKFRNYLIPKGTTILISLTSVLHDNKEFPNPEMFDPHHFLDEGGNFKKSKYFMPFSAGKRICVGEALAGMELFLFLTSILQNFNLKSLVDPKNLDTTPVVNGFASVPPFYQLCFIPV
Procedure, shortened: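 P450-Glo CYP2C9 system: proluciferin substrate with enzyme in mix containing 0.4% BSA, 10 min at room temperature, then NADPH regeneration solution added and incubated 1 h at 37C. Detection reagent stopped reaction; luminescence read after 20 min as RLU.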

## CN(C)c1ccc(C(=C2C=CC(=[N+](C)C)C=C2)c2c(O)c(S(=O)(=O)[O-])cc3cc(S(=O)(=O)O)ccc23)cc1
[1]
  Potency: inactive
[2]
  Potency: inactive
[3]
  Potency: inactive
[4]
  Potency: inactive
[5]
  activity change, negative = inhibition: -12.7%

## CCCC[C@H](C)C[C@H](O)/C=C/[C@H]1[C@H](O)CC(=O)[C@@H]1CCCC/C=C/C(=O)O
[1]
  Potency: inactive
[2]
  Potency: inactive
[3]
  Potency: inactive
[4]
  Potency: inactive
[5]
  activity change, negative = inhibition: -18.9%

## CC1(C)C(C=C(Cl)Cl)C1C(=O)OCc1cccc(Oc2ccccc2)c1 (stereo unspecified)
[6]
  activation: 2.68% (inactive) and -0.215% (inactive) and 2.06% (inactive)
[7]
  outcome: inactive
[8]
  outcome: inactive
[9]
  max response: -7.32% and -8.4%
[10]
  Potency: inactive
[11]
  outcome: inactive
[12]
  Potency: inactive
[13]
  Potency: inactive
[1]
  Potency: inactive
[2]
  Potency: inactive
[3]
  Potency: inactive
[4]
  Potency: inactive
[14]
  Potency: inactive

## CC[C@H]1CN2CCc3cc(OC)c(OC)cc3C2C[C@@H]1CC1NCCc2cc(OC)c(OC)cc21 (stereo partly specified)
[1]
  Potency: 5.62 µM (active)
[2]
  Potency: 17.8 µM (active)
[3]
  Potency: 5.62 µM (active)
[4]
  Potency: inactive
[5]
  Potency: 1.78 µM (active)

## C[C@H](CCC(=O)O)[C@H]1CC[C@H]2[C@@H]3CC[C@@H]4C[C@H](O)CC[C@]4(C)[C@@H]3C[C@H](O)[C@]12C
[1]
  Potency: inactive
[2]
  Potency: inactive
[3]
  Potency: inactive
[4]
  Potency: inactive
[5]
  Potency: inactive

## CCCCC(CC)COC(=O)c1ccc(Nc2nc(Nc3ccc(C(=O)OCC(CC)CCCC)cc3)nc(Nc3ccc(C(=O)OCC(CC)CCCC)cc3)n2)cc1 (stereo unspecified)
[1]
  Potency: inactive
[2]
  Potency: inactive
[3]
  Potency: inactive
[4]
  Potency: inactive
[5]
  activity change, negative = inhibition: -28%

## C[C@H](CCC(=O)O)[C@H]1CC[C@H]2[C@@H]3[C@H](O)C[C@@H]4C[C@H](O)CC[C@]4(C)[C@H]3C[C@H](O)[C@]12C
[15]
  activation: 1.14% (inactive)
[1]
  Potency: inactive
[2]
  Potency: inactive
[3]
  Potency: inactive
[4]
  Potency: inactive
[14]
  Potency: inactive

## CS(=O)(=O)c1ccc([C@@H](O)[C@@H](COC(=O)CN)NC(=O)C(Cl)Cl)cc1
[1]
  Potency: inactive
[2]
  Potency: inactive
[3]
  Potency: inactive
[14]
  Potency: inactive

## CC(C)=CCC/C(C)=C/CC/C(C)=C/CC/C(C)=C/CC1=C(C)C(=O)c2ccccc2C1=O
[1]
  Potency: inactive
[2]
  Potency: inactive
[3]
  Potency: inactive
[4]
  Potency: inactive
[16]
  Potency: inactive
[17]
  Potency: inactive

## C#C[C@]1(O)CC[C@@H]2[C@@H]3CCC4=CCCC[C@@H]4[C@H]3C(=C)C[C@@]21CC
[1]
  Potency: inactive
[2]
  Potency: inactive
[3]
  Potency: inactive
[4]
  Potency: inactive
[5]
  activity change, negative = inhibition: 3.84%

## CCOc1ccc(Cc2cc([C@@H]3O[C@H](CO)[C@@H](O)[C@H](O)[C@H]3O)ccc2Cl)cc1
[1]
  Potency: inactive
[2]
  Potency: inactive
[3]
  Potency: inactive
[4]
  Potency: inactive
[5]
  activity change, negative = inhibition: 0.66%

## CCCCCCCCCC(=O)OCCN1CCN(CC/C=C2/c3ccccc3Sc3ccc(Cl)cc32)CC1
[1]
  Potency: inactive
[2]
  Potency: inactive
[3]
  Potency: inactive
[4]
  Potency: inactive
[5]
  activity change, negative = inhibition: -15%

## O=C(/C=C/c1cccc(S(=O)(=O)Nc2ccccc2)c1)NO
[1]
  Potency: 10 µM (active)
[2]
  Potency: inactive
[3]
  Potency: inactive
[14]
  Potency: 12.6 µM (active)

## COC(=O)CCC[N+](C)(C)C
[1]
  Potency: inactive
[2]
  Potency: inactive
[3]
  Potency: inactive
[4]
  Potency: inactive
[5]
  activity change, negative = inhibition: -38.5%

## CC=CC1C(C(=O)OCc2c(F)c(F)c(COC)c(F)c2F)C1(C)C (stereo unspecified)
[1]
  Potency: inactive
[2]
  Potency: inactive
[3]
  Potency: inactive
[18]
  Potency: 6.74 µM (active)
[19]
  Potency: 10.7 µM (active)
[14]
  Potency: inactive
[5]
  activity change, negative = inhibition: -7.64%

## CC(=O)OCC(=O)[C@@]1(O)CC[C@H]2[C@@H]3C[C@H](C)C4=CC(=O)C=C[C@]4(C)[C@H]3[C@@H](O)C[C@@]21C
[1]
  Potency: inactive
[2]
  Potency: inactive
[3]
  Potency: inactive
[14]
  Potency: inactive
[5]
  Potency: inactive

## CC1(C)C2CCC1(C)C(O)C2 (stereo unspecified)
[1]
  Potency: inactive
[2]
  Potency: inactive
[3]
  Potency: inactive
[4]
  Potency: inactive
[14]
  Potency: inactive
[17]
  Potency: inactive
